Only some compounds are listed: those with a hit (about 1.6% of all), similar ones and a draw of the others.
KCNQ2 block: inhibitors of rat KCNQ2 potassium channel; O88943; CHO-K1 KCNQ2, FluxOR thallium flux, 20 min; active compounds read low; B-score at 10 µM; hit rate 1.1% among 310,000; AID 2156;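 active means fluorescence ratio B-score at most minus 3 library SDs, with starting brightness B-score within 2 library SDs, cut at about -5.5 in these data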
KCNQ2 pot: KCNQ2 (rat) channel potentiation | O88943 | CHO-K1 KCNQ2, FluxOR thallium flux fluorescence; active compounds read high | hit rate 0.54% among 310,000 | B-score at 10 µM;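 active means fluorescence ratio B-score at least 3 SD of library B-scores, with initial fluorescence B-score within 3 of them, cut at about 5.3 in these data; same plate scores as AID 2156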;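 further: B-score of peak minus minimum over baseline fluorescence ratio after K+ and Tl+ stimulus; positive B-score means potentiation of KCNQ2 with more thallium influx and brighter signal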
Hits are given with their value; i = inactive; nt = no result given.

SMILES	KCNQ2 block	KCNQ2 pot
O=C(O)c1ccc(CN2C(=O)c3cccc4c([N+](=O)[O-])ccc(c34)C2=O)cc1	-8.6	i
O=c1c2ccccc2[nH]c(=S)n1C1CCCCC1	i	nt
CN(C)CCCNC(=O)/C(=C\c1ccc(-c2ccc(Br)cc2)o1)NC(=O)c1ccccc1	i	nt
c1ccc(Cc2nn3c(C4COc5ccccc5O4)nnc3s2)cc1 (centres undefined)	i	nt
COc1ccc(C(=O)Nc2nc(-c3cccs3)cs2)cc1	i	i
Cc1ccc(S(=O)(=O)NCC(=O)N(CC(=O)NCc2ccco2)Cc2ccc(F)cc2)cc1	i	nt
COc1cccc(C(=O)C(C#N)=C(SC)SC)c1	i	nt
O=C(Nc1ccccc1C(=O)O)c1cc(S(=O)(=O)N2CCCCC2)c(Cl)cc1Cl	i	nt
Cc1ccc(C)c2[nH]c(=O)c(CN(Cc3ccco3)C(=O)Nc3ccccc3)cc12	-5.6	i
Cc1cccc(NC(=S)NCC(c2cccnc2)N(C)C)c1C (centres undefined)	i	nt
O=C(CCc1nnc(Cc2ccc3c(c2)OCO3)o1)NC(c1ccccn1)C(F)(F)F (centres undefined)	i	i
NNC(=O)c1cnn(-c2ccccc2)c1-n1cccc1	i	i
COc1ccc(N(C)S(=O)(=O)c2cccc(C(=O)OC(C(=O)Nc3cc(C)cc(C)c3)c3ccccc3)c2)cc1 (centres undefined)	-5.7	i
CCC(c1nnc(SCC(=O)NC2CCCCC2)n1Cc1ccccc1)N(C)C (centres undefined)	i	nt
O=c1cc(N2CCCCC2)c(-c2ccccc2)nn1Cc1ccccc1Cl	i	nt
COc1ccc(NC(=O)CSCC(=O)N(C)CCOc2ccc(Cl)cc2)cc1	i	i
Cc1ccc2oc(C(=O)N(Cc3ccc(N(C)C)cc3)CC3CCCO3)c(C)c2c1 (centres undefined)	i	nt
CCOC(=O)c1c(-c2cccs2)csc1NC(C)=O	i	nt
CCOC(=O)c1ccc(N2CCN(c3ccccc3F)CC2)c(NC(=O)Nc2ccccc2)c1	-6.3	i
Cc1ccc(C(c2ccc(C)o2)c2cccc([N+](=O)[O-])c2O)o1	i	nt
O=[N+]([O-])c1ccc(/C=N/Nc2nc(N3CCCCC3)nc(N3CCCCC3)n2)o1	-5.56	i
c1ccc(CN2CCN(c3ncnc4c3[nH]c3ccccc34)CC2)cc1	-8.1	i
NC(=O)C1CCN(C(=O)COc2ccc3ccccc3c2Br)CC1	i	nt
CCOC(=O)N1CCC(n2c(SCC(=O)N3CCCC3)nc3ccccc3c2=O)CC1	i	nt
Cn1c(=O)n(C)c2cc(N3CCCCC3)c(NC(=O)c3cccc(Cl)c3)cc21	i	nt
SMILES	KCNQ2 block	KCNQ2 pot
O=c1c2ccccc2nc2ccc(NCc3ccco3)nn12	i	i
Cn1nnnc1SCC(=O)N1CCCc2ccccc21	i	i
Cc1cc(C(=O)NC2CCCCCCC2)ccc1[N+](=O)[O-]	i	nt
C/C(=N\Nc1nccnc1Cl)c1ccc(O)c(C)c1	i	i
O=C(C1=C[C@H](C2CCCCC2)C[C@H](OCc2ccc(CO)cc2)O1)N1CCN(Cc2ccccc2)CC1	-6.7	i
CCOC(=O)c1ccc(N2CCCCC2)c(NS(=O)(=O)c2ccc(C)cc2)c1	-7.3	i
CC(C)(C)NC(=O)COC(=O)C1c2ccccc2Oc2ccccc21	-5.65	i
C/C(CCC(C)C)=N\Nc1cc(C)c2ccccc2n1	-8.32	i
COc1ccc(CC(=O)Nc2cccc(-c3nnc(-c4ccc(C)cc4)o3)c2)cc1OC	i	nt
CCCc1nc(SCC(=O)N2CCC(Cc3ccccc3)CC2)c2c(=O)n(C)c(=O)n(C)c2n1	i	22.9
Cc1cc(C)n(-c2nc3ccccc3c(=O)n2OCCOc2ccccc2)n1	-5.6	i
O=C(Cc1ccccc1)NC1CCSc2ccccc21 (centres undefined)	-5.8	i
CNS(=O)(=O)c1cccc(C(=O)NCC(c2ccco2)N(C)C)c1 (centres undefined)	i	nt
Cc1ccc2c(c1)N(S(=O)(=O)c1ccc(F)cc1)C(C(C)(C)C)CO2 (centres undefined)	-6.9	i
CCn1c(N2CCN(S(=O)(=O)c3ccccc3C(F)(F)F)CC2)nc2ccccc21	i	nt
COc1ccc(C(=O)/C=C/c2cn(CC(O)CN3CCN(C)CC3)c3ccccc23)cc1OC (centres undefined)	i	nt
COc1cc(CN(C)C(C)C(=O)Nc2ccc([N+](=O)[O-])cc2Cl)ccc1OC(F)F (centres undefined)	i	nt
O=C(CSc1ccc(-c2ccncc2)nn1)N1CCN(c2ccccc2)CC1	i	i
COc1ccc(C(C)=O)cc1COC(=O)C1CC(=O)N(Cc2ccccc2)C1 (centres undefined)	i	i
CC1CCN(C(=S)NC(=O)c2ccccc2)CC1	i	i
O=C(COC(=O)c1ccccn1)Nc1cccnc1Cl	i	nt
Cc1ccccc1Cn1nc(C)c(NC(=O)c2sc3ccccc3c2Cl)c1C	i	i
Cc1ccc2ncc(S(=O)(=O)c3ccccc3)c(N3CCCCC3C)c2c1 (centres undefined)	-6.1	i
Cc1onc(-c2c(Cl)cccc2Cl)c1/C(N)=N/OC(=O)C(C)(C)C	i	i
O=C(/C=C/c1cccc(Br)c1)N1CCN(c2ccccn2)CC1	-7.57	i
SMILES	KCNQ2 block	KCNQ2 pot
CCOC(=O)/C(=C/c1ccc(OC(=O)c2ccncc2)cc1)C(C)=O	-5.7	i
Cc1ccc(NC(=O)N(Cc2ccco2)Cc2cc3cc(C)cc(C)c3nc2Cl)cc1	-6.8	i
Cc1cc(Br)ccc1OCC(=O)NNC(=O)Cc1ccccc1	i	i
CC1(C)CN2C(=S)N(c3ccccc3)C(c3ccccc3)N2C1 (centres undefined)	-5.6	i
O=C(COc1ccc(Cc2ccccc2)cc1)c1ccc(F)cc1	i	6.69
O=C(OC(C(=O)NCc1ccccc1)c1ccccc1F)c1ccco1 (centres undefined)	i	nt
Cc1ccc(-n2cc(CNCCc3cscn3)c(-c3ccc(F)cc3)n2)cc1	-6.8	i
O=C(Nc1ccccc1C(=O)Nc1ccccc1C(=O)O)c1ccccc1	-5.9	i
O=C(COC(=O)c1ccc(Cl)nc1)NNC(=O)c1ccc(Cl)cc1	i	i
CC(=O)Nc1ccc(S(=O)(=O)N2CCN(S(=O)(=O)c3ccc(F)c(F)c3F)CC2)cc1	i	nt
CCOc1ccc(S(=O)(=O)N2CCCC(C(=O)NCC3CCCO3)C2)cc1 (centres undefined)	i	nt
CCOCCCNc1ncnc2c1nc1n2CCCC1	i	i
CCCCN(C)Cc1c(C(=O)N2CCc3ccccc3C2)nc2ccc(Cl)cn12	-5.64	i
O=C(Cn1ncc2c([nH]c3ccccc32)c1=O)NCCCN1CCN(c2ccccc2)CC1	i	nt
O=S(=O)(Nc1cccc2c1ccc1cccn12)c1cccs1	i	i
CCOc1ccc(N(CC(=O)NCc2ccccc2C)S(C)(=O)=O)cc1	i	nt
COc1ccccc1N1CCN(S(=O)(=O)c2cc(-c3cc(C)no3)ccc2C(C)C)CC1	-6	i
Cc1ccc(N(C)S(=O)(=O)c2ccc(-c3cnc(C4CC4)o3)cc2)cc1	-9.51	i
Cc1ccc(S[C@@H](CCN2CC[C@H](C(C)(C)C)CCC2=O)c2ccccc2)cc1	-5.82	i
Cc1ccnc(NC(=O)CNC(=O)c2ccc(Br)o2)c1	i	i
Oc1oc(-c2cccc3ccccc23)nc1/C=N/c1nccs1	i	9.4

Screening results: PubChem, Johns Hopkins Ion Channel Center
